From PubChem
Only some compounds are listed: those with a hit (about 1.5% of all), similar ones and a draw of the others.
Mtb MbtI inh – blocks the Mycobacterium tuberculosis siderophore enzyme MbtI; 0.89% of 100,000 active; inhibition, % (concentration not given with the values); purified MbtI enzyme, fluorescence intensity read-out; P9WFX0; AID 493033; in the data active means inhibition mostly above about 56%, no sharp cut-off; inactive means mostly below about 77%
MenB inh – Mtb MenB enzyme inhibition; AID 540299; 0.43% of 100,000 active; MenB enzyme assay, absorbance read-out; inhibition, % (concentration not given with the values); P9WNP5; in the data active means inhibition above about 21%, passing the limit was not always enough
Target sequence (P9WNP5 whole entry, looked up): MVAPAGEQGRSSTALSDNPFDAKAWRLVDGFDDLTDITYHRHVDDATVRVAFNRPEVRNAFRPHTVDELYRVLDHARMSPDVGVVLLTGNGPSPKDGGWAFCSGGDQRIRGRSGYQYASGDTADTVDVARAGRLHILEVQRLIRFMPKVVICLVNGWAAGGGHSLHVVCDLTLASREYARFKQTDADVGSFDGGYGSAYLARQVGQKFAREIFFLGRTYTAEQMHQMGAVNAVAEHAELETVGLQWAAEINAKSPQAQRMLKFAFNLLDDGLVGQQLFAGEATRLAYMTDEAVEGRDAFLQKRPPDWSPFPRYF
AID504770 – E. coli YBA685 growth inhibition, screen for V. cholerae RctB inhibitors; E. coli YBA685 rctB-dependent plasmid, OD600 growth, 3 h; active compounds read low; 0.27% of 130,000 active; z-score (concentration not given with the values); AID 504770; in the data active means z-score below about -2, passing the limit was not always enough
PV pol inh – poliovirus RNA polymerase inhibition | poliovirus polymerase elongation, fluorescence polarization; active compounds read low | % elongation, % (compound at 16.7 µg/mL) | 0.66% of 150,000 active | AID 588519; in the data active means % elongation below about 90%
Hits are given with their value.

Screening CC1=NN2C(=NC(=O)C(n3nnnc3C)C2c2ccccc2)O1 (stereo not given) returned Mtb MbtI inh inactive, MenB inh inactive, AID504770 inactive and PV pol inh inactive.
Screening Oc1c(Br)cc(Cl)cc1/C=N/c1ccccn1 returned Mtb MbtI inh inactive, MenB inh inactive, AID504770 inactive and PV pol inh 75.0.
Screening Oc1c(C(c2ccc(F)cc2)N2CCCC2)ccc2cccnc12 (stereo not given) returned AID504770 inactive.
Screening Nc1nc(N)c2[nH]c(C3CCCCC3)nc2n1 returned Mtb MbtI inh inactive, MenB inh inactive, AID504770 inactive and PV pol inh 79.0.
Screening O=C(/C=C(\O)c1ccc(Cl)cc1)C(F)(F)F returned Mtb MbtI inh inactive, MenB inh inactive, AID504770 -4.3 and PV pol inh inactive.
Screening CCOc1ccc(-n2c(SC(C)CC)nc3c(c2=O)SCC3)cc1 (stereo not given) returned AID504770 inactive.
Screening CCc1ccc(N2C(=O)CC(Sc3nnc(N)s3)C2=O)cc1 (stereo not given) returned Mtb MbtI inh 101, MenB inh inactive, AID504770 inactive and PV pol inh inactive.
`Nc1cccc2c1C(=O)N(Cc1ccccc1)C2=O` gave Mtb MbtI inh inactive, MenB inh inactive, AID504770 inactive and PV pol inh inactive.
`O=C(CSc1nc2c(c(=O)[nH]1)CSC2)c1ccc(Cl)cc1` gave Mtb MbtI inh 82, MenB inh inactive, AID504770 inactive and PV pol inh inactive.
Screening Cc1ccc(/C=C/C(=O)Nc2cccc(NC(=O)/C=C/c3ccc(C)o3)n2)o1 returned Mtb MbtI inh inactive, MenB inh inactive, AID504770 inactive and PV pol inh inactive.
COc1ccccc1C(C1=C(O)COC1=O)c1cc2c(cc1O)OCO2 (stereo not given) was read as MenB inh inactive, AID504770 inactive and PV pol inh inactive.
Screening CN1C2CCC1CC(NC1CCCCC1)C2 (stereo not given) returned MenB inh inactive, AID504770 inactive and PV pol inh 80.0.
Screening O=C(CCS(=O)(=O)c1ccccc1)N(Cc1cccnc1)c1nc2ccc(F)cc2s1 returned PV pol inh inactive.
`CN1CCSC1=NCCSc1ccc(Cl)cc1` gave Mtb MbtI inh inactive, MenB inh inactive, AID504770 inactive and PV pol inh inactive.
For COc1ccccc1CN1CCN(C(CC(C)C)c2nnnn2Cc2ccc(F)cc2)CC1 (stereo not given) the results were Mtb MbtI inh inactive, MenB inh 33, AID504770 inactive and PV pol inh inactive.
`O=S(=O)(c1ccc(Br)cc1)N1CCNCC1` gave MenB inh inactive, AID504770 inactive and PV pol inh inactive.
Screening COc1ccc(N2C(=O)C=CC2=O)cc1OC returned Mtb MbtI inh 94, AID504770 inactive and PV pol inh inactive.
Screening O=C1CCC(=O)N1OCC(=O)N(c1ccccc1)c1ccccc1 returned Mtb MbtI inh inactive, MenB inh inactive, AID504770 inactive and PV pol inh inactive.
Screening CCN(CC)CCNC(=O)c1cc2c(-c3cccc(OC)c3)nn(C)c2s1 returned PV pol inh 83.0.
Nc1cc2ccccc2cc1C(=O)O was read as Mtb MbtI inh inactive, MenB inh inactive, AID504770 inactive and PV pol inh 52.
For O=c1[nH]c(-c2cccnc2)nc2ccccc12 the results were AID504770 inactive.
For C=CCNC(=O)c1cc(-c2ccccc2)on1 the results were Mtb MbtI inh inactive, MenB inh 33.8, AID504770 inactive and PV pol inh inactive.
For CN1C(=O)C(=C/C=C/c2ccccc2)C(=O)N(C)C1=O the results were Mtb MbtI inh 82.2, MenB inh inactive, AID504770 inactive and PV pol inh inactive.
O=c1/c(=C/c2ccc(Br)cc2)sc2nncn12 was read as Mtb MbtI inh inactive, MenB inh 33, AID504770 inactive and PV pol inh inactive.
Screening N/C(=N\NS(=O)(=O)c1ccccc1)c1ccccn1 returned Mtb MbtI inh inactive, MenB inh inactive, AID504770 inactive and PV pol inh inactive.
CCc1ccc(Nc2nc3ccccc3c3nncn23)cc1 was read as Mtb MbtI inh inactive, MenB inh inactive, AID504770 inactive and PV pol inh inactive.
CCOC(=O)NC(=S)c1ccc(OC)cc1 was read as Mtb MbtI inh 78, MenB inh inactive, AID504770 inactive and PV pol inh 82.
For CC1(C)CC(=O)C=C(NCCc2ccccc2)C1 the results were Mtb MbtI inh inactive, MenB inh 33, AID504770 inactive and PV pol inh inactive.
